Screening results: PubChem, National Center for Advancing Translational Sciences (NCATS)
SW480 rerep: DNA re-replication induction in SW480 cells. actives 1.8% (n = 340,000). SW480 DNA re-replication, Hoechst DNA content imaging, 48 h. Potency, µM (highest dose often 46.1 µM), inactives show at the top dose re-replication activation, most hits filed as activators. AID 624297; further: potency means the concentration at half of the fitted maximal effect; % of control where 0% means no effect; nearly all actives have a fitted effect of over 55% in size
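First, 250 cells per well were seeded. Next, compound or vehicle (23 nL) was pinned in, plates sat 48 hr at 37 C. Finally Hoechst was added for 40 min before fluorescence scanning.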
IL1B secr inh: inhibitors of inflammasome signaling (IL-1 beta secretion). THP-1 LPS/ATP IL-1B secretion, AlphaLISA, 16 h; active compounds read low. activity change, % at 57.5 µM. actives 4.7% (n = 360,000). AID 743279; in the data active means activity change below about -50%; inconclusive means mostly about -30% to -49%; further: on the % scale 0 is the no-effect control and ±100 the full control effect
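THP-1 cells pretreated 1 hr with compounds (up to 57.5 uM final), then stimulated with LPS (250 ng/mL final) plus ATP (1.25 mM final); secreted IL-1B measured by AlphaLISA after 16 hr, decreased signal indicating inhibition.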
RORg inh: inhibitors of mouse ROR gamma transcriptional activity | actives 5.4% (n = 310,000) | Drosophila S2 Gal4-RORgamma UAS-luciferase reporter, 20 h | AID 2551 | P51450 | Potency, µM (highest dose often 53.6 µM), for inactives: top-dose activity change, negative = inhibition, usual class: inhibitors; further: potency means the concentration at half of the fitted maximal effect; on the % scale 0 is the no-effect control and ±100 the full control effect; nearly all actives have a fitted effect of over 60% in size
Target sequence (P51450 whole entry, looked up, the tested form may be a part): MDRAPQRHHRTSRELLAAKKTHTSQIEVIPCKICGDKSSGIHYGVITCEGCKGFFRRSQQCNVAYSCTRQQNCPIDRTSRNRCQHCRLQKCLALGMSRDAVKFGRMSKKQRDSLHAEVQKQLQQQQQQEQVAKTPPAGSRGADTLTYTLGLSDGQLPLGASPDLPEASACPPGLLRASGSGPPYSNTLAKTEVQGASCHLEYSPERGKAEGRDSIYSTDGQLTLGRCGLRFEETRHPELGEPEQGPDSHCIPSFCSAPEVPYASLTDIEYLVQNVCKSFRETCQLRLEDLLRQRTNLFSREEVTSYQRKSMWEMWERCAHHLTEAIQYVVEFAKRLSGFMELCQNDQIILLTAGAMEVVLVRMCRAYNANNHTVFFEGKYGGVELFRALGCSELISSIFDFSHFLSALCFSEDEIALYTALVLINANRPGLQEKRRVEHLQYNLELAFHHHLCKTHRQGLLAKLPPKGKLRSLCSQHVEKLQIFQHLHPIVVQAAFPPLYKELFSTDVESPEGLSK
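A Gal4/UAS one-hybrid system in insect cells: metallothionein-promoter Gal4–ROR gamma fusion plus Photinus luciferase reporter. Copper sulfate 700 uM final, 20 hr ambient incubation, luminescent detection after 10 min with reagent.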
Gal4-VP16 FLuc: inhibits Gal4-VP16 luciferase reporter, ROR gamma counter-screen | Drosophila S2 Gal4-VP16 UAS-luciferase, luminescence, 20 h | Potency, µM (doses to about 53.6 µM), without a hit: at the top dose activity, negative = inhibition, most hits filed as inhibitors | actives 3.5% (n = 310,000) | AID 2546;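 further: Gal4-VP16 expression switched on by copper sulfate through the metallothionein promoter; potency means the concentration at half of the fitted maximal effect; on the % scale 0 is the no-effect control and ±100 the full control effect; nearly all actives have a fitted effect of over 50% in size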
MCF10A rereplic: inducers of DNA re-replication in MCF 10A breast cells; Potency, µM (highest dose often 46.1 µM), inactives show top-dose activity, positive = re-replication, actives largely listed as activators; actives 2.9% (n = 350,000); MCF 10A DNA re-replication, Hoechst nuclear intensity, 48 h; AID 624296; further: potency means the concentration at half of the fitted maximal effect; % of control where 0% means no effect; nearly all actives have a fitted effect of over 50% in size
Numbers without * were called inactive; i = inactive; ? = inconclusive; / = not tested or not shown; [ ] = remark or other dose. An excerpt weighted towards active compounds, which were near 11% of everything screened. Unless noted, the call rests on the fitted dose curve; in most records, active means well fitted curve in the direction sought with a large enough effect; inconclusive means small, poorly fitted or top-dose-only effect, or another doubt; inactive means no such curve, though single readings can be large; an effect the other way counts as inactive or inconclusive.

SMILES	SW480 rerep	IL1B secr inh	RORg inh	Gal4-VP16 FLuc	MCF10A rereplic
CNC(=O)c1c[nH]c2ccc(S(=O)(=O)Nc3cccc(SC)c3)cc2c1=O	-2.0%	-16.4	0.0%	-0.7%	?
O=C(CSc1nc(C2CC2)nc2ccccc12)Nc1ccccc1	0.3%	-60.8*	-6.9%	13.8%	-4.5%
CC1CC(C)CN(Cc2nc(N)nc(Nc3ccccc3)n2)C1 (configuration not stated)	-2.4%	2.2	-39.8%	2.8%	?
N.N.O=C(O)C1(C(=O)O)CCC1.[Pt]	/	/	-1.0%	9.9%	/
Cc1[nH]c2ccc(-c3nnc(SCC(=O)NCc4ccco4)n3Cc3ccccc3)cc2c1C	7.2%	-0.1	18.3%	7.1%	?
Clc1cccc(N/N=C(\Cc2nc3ccccc3[nH]2)c2ccccc2)c1	?	-104.0*	17.8µM*	-89.2%	?
Cc1nc2cc(NC(=O)CCS(=O)(=O)c3ccccc3)ccc2s1	-8.5%	0.0	15.8µM*	?	3.0%
O=C(COc1ccc(F)cc1Br)N1CCN(S(=O)(=O)/C=C/c2ccccc2)CC1	5.5%	-50.3*	17.3%	4.3%	4.6%
COc1cc(/C=C(/C#N)C(=O)NCCc2c[nH]c3ccccc23)ccc1OCc1ccccc1F	3.26µM*	9.6	-17.4%	-3.1%	5.17µM*
Cc1cccc(OCCNC(=O)c2cncc(Br)c2)c1	0.92µM*	-7.9	2.2%	-7.8%	-3.0%
CN(C)S(=O)(=O)c1ccc(NC(=O)N2CCN(c3cccc(C(F)(F)F)c3)CC2)cc1	13.1%	-4.0	?	10µM*	?
CCCCNC(=O)C1(C)CCCCN1C(=O)c1oc2ccccc2c1C (configuration not stated)	/	21.4	/	/	/
CCOP(=O)(OCC)C(NC(=O)Nc1cccc(Cl)c1)C(N)=O (configuration not stated)	1.46µM*	-11.6	-28.3%	-19.8%	1.9%
COc1cc(SC)ccc1C(=O)N1CCN(c2ccccc2OC)CC1	?	29.8	31.4%	-6.0%	18.4µM*
Cc1ccc(C(=Cc2ccc([N+](=O)[O-])cc2)C(=O)O)cc1	/	23.9	/	/	/
O=C(Nc1nc2ccccc2s1)NC1CCCCC1	-20.1%	-11.0	12.6µM*	-46.3%	?
Cc1cccc2cc(C#N)c(N3CCC(O)CC3)nc12	?	-16.5	-27.7%	-1.0%[10 µM]	?
S=C(NCc1cccs1)Nc1cccc(Cl)c1	?	18.0	20µM*	?	6.3%
COc1ccc(C2CC(=O)c3c(O)cc(O)cc3O2)c(CC=C(C)C)c1OC (configuration not stated)	?	10.4	/	/	?
COc1ccc(CN2CCN(CC3CC3)CC2CCO)c(C)c1C (configuration not stated)	-41.8%	-2.5	/	/	25.9µM*
CC(=O)c1sc(NC(=O)CCS(=O)(=O)c2ccc(Cl)cc2)nc1C	?	?	/	/	7.31µM*
Cc1cc2c(cc1C)-n1nnnc1C(N1CCN(C(=O)OCc3ccccc3)CC1)C(=O)N2 (configuration not stated)	/	-4.0	/	/	/
Cn1nccc1C(=O)N(CCN1CCCCC1)CC1CCCN(C2CCCC2)C1 (configuration not stated)	-5.3%	i	-5.5%	17.8%	-4.2%
CC(C)CN1C(=O)c2ccc(NC(=O)c3cccs3)cc2C1=O	-0.7%	-52.3*	?	-3.1%	?
COc1ccc(C(=O)Nc2cc3c4c(c2)CC(=O)N4CCC3)cc1	-11.3%	-1.3	/	/	2.6%
SMILES	SW480 rerep	IL1B secr inh	RORg inh	Gal4-VP16 FLuc	MCF10A rereplic
COc1ccccc1N1CCN(c2cc(=O)n(Cc3ccc(F)cc3)c(=O)[nH]2)CC1	16.4µM*	32.4	25.5%	-10.6%	?
COCC1CCN(C(=O)c2ccc3oc(C(C)C)nc3c2)C1 (configuration not stated)	/	0.3	/	/	/
CN(C)C(=S)N=Nc1[nH]c2ccccc2c1O	?	47.9	0.891µM*	5.62µM*	?
CCn1c(N2CCN(S(=O)(=O)c3ccc(F)cc3)CC2)nc2ccccc21	-10.0%	-58.9*	22.7%	-0.2%	4.7%
CCCCc1nnc(NC(=O)CCS(=O)(=O)c2ccc(C)cc2)s1	?	5.7	/	/	?
CC(C)Cn1c2c(c(O)c(C(=O)Nc3ccc(F)cc3)c1=O)CCCC2	0.1%	38.3	4.8%	-11.5%	?
